Data on eight compounds can be found in PubChem BioAssay (NCI).

Compounds without any hit were thinned out: in the full panel of roughly 83,000, 20% have a hit.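 Percent growth is the endpoint: 0 to 100 indicates growth inhibition (40 means 60% inhibition), 0 means no net growth, and negative values indicate cell death.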 Unmarked numbers belong to inactive results. Active and inactive are the calls of the source. The calls were made as follows: active = growth percent below 10; inactive = the rest.

Some test systems named below: DU-145 prostate; K-562 leukemia; MALME-3M melanoma; MDA-MB-231 breast; RXF 393 renal; SF-268 CNS; SF-295 CNS; SF-539 CNS; UACC-257 melanoma; M14 melanoma; HCT-15 colon; HT29 colon; SNB-75 CNS; SNB-19 CNS; U251 CNS; PC-3 prostate; SK-MEL-5 melanoma; UACC-62 melanoma; LOX IMVI melanoma; SK-MEL-28 melanoma.
Holding throughout (assay): NCI-60 one-dose screen, 48 h (100 = growth as untreated, 0 = no growth, -100 = all killed)
Holding throughout (settings): 10 µM unless noted

Turning to `CCCCCCCOc1cccc(/C=C2\N=C3SCCCN3C2=O)c1`, the growth in the test with DU-145 prostate was 94.5%; in the test on K-562 leukemia it was 90.4%; in the test with MALME-3M melanoma it was 139%; with MDA-MB-231 breast, 87.7%; in the test on RXF 393 renal it was 116%; in the test on SF-268 CNS, 103%. The growth is 93.8% in the test on SF-295 CNS; 111% in the test on SF-539 CNS; 114% with UACC-257 melanoma; 102% in the test with M14 melanoma; 87.5% with HCT-15 colon; 88.9% in the test with HT29 colon. Moreover, the growth was 91.2% with SNB-75 CNS; 92.8% in the test with SNB-19 CNS; 91.1% in the test on U251 CNS; 85.3% in the test with PC-3 prostate; 90.1% in the test on SK-MEL-5 melanoma; 79.6% in the test with UACC-62 melanoma. Also, the growth was 96.2% in the test with LOX IMVI melanoma and 100% in the test on SK-MEL-28 melanoma.
Turning to `Cc1cc(N)cc(C)c1-c1c(Br)cc(N)cc1Br`, the growth in the test with DU-145 prostate was 28.6%; with K-562 leukemia, 8.58% (active); with MALME-3M melanoma, 14%; in the test on MDA-MB-231 breast, 42.6%; in the test on RXF 393 renal, -22.9% (active); in the test with SF-268 CNS, 41.4%. In addition, the growth in the test on SF-295 CNS is -14% (active); with SF-539 CNS, 15.3%; in the test on UACC-257 melanoma, 62%; in the test with M14 melanoma, 10.8%; in the test on HCT-15 colon it was 32%; in the test on HT29 colon, 9.08% (active). Moreover, the growth in the test with SNB-75 CNS is 2.44% (active); in the test with SNB-19 CNS it was 37.4%; in the test with U251 CNS, 22.2%; with PC-3 prostate it was 23.2%; in the test with SK-MEL-5 melanoma, 21%; in the test on UACC-62 melanoma, 48.9%. For the same compound, the growth is 16% with LOX IMVI melanoma and 44.5% in the test on SK-MEL-28 melanoma.
For `Clc1ccc(Cl)c(N=Cc2ccc3c(c2)OCO3)c1`, the growth in the test with DU-145 prostate was 120%; in the test on K-562 leukemia, 103%; in the test with MALME-3M melanoma it was 111%; in the test with MDA-MB-231 breast it was 124%; with RXF 393 renal, 111%; with SF-268 CNS, 105%. The growth in the test with SF-295 CNS is 106%; in the test with SF-539 CNS it was 116%; in the test on UACC-257 melanoma, 103%; with M14 melanoma it was 102%; with HCT-15 colon, 106%; with HT29 colon it was 110%. Besides, the growth in the test on SNB-75 CNS was 103%; in the test with SNB-19 CNS it was 107%; in the test on U251 CNS, 104%; with PC-3 prostate it was 107%; in the test with SK-MEL-5 melanoma, 106%; in the test on UACC-62 melanoma it was 103%. The growth in the test with LOX IMVI melanoma was 95.2%; in the test with SK-MEL-28 melanoma, 116%.
For `COc1cc(C2CC(c3ccc(Cl)cc3)=NN2C=O)ccc1Oc1ccnc2cc(Cl)ccc12` (stereo not given), the growth in the test on DU-145 prostate is 85.7%; in the test with K-562 leukemia it was 72.5%; with MALME-3M melanoma, 64%; in the test with MDA-MB-231 breast, 56.9%; with RXF 393 renal, 64.2%; in the test on SF-268 CNS, 68.6%. Also, the growth with SF-295 CNS was 66.2%; in the test with SF-539 CNS, 66.2%; in the test on UACC-257 melanoma, 66.8%; in the test on M14 melanoma, 92.4%; in the test on HCT-15 colon it was 85.7%; in the test on HT29 colon, 58%. The growth in the test on SNB-75 CNS was 7.19% (active); in the test with SNB-19 CNS it was 72.6%; with U251 CNS it was 72.5%; in the test with PC-3 prostate, 66.8%; with SK-MEL-5 melanoma, 51%; with UACC-62 melanoma, 74.6%. Moreover, the growth is 74.2% in the test on LOX IMVI melanoma and 74.4% with SK-MEL-28 melanoma.
Regarding `COc1cc(Cl)cc(-c2nn(C(=O)NCCN3CCOCC3)cc2-c2ccncc2)c1`, the growth in the test with DU-145 prostate is 86.1%; in the test with K-562 leukemia, 28.1%; in the test on MALME-3M melanoma, 70.2%; in the test with MDA-MB-231 breast, 82.1%; in the test with RXF 393 renal, 76.3%; with SF-268 CNS, 80.9%. Besides, the growth was 52.7% in the test on SF-295 CNS; 68.4% with SF-539 CNS; 81.7% in the test with UACC-257 melanoma; 62% in the test with M14 melanoma; 45.7% with HCT-15 colon; 34.1% in the test on HT29 colon. Moreover, the growth with SNB-75 CNS was 28.9%; in the test on SNB-19 CNS it was 69.2%; with U251 CNS, 57.7%; in the test on PC-3 prostate, 70.6%; with SK-MEL-5 melanoma, 35.5%; in the test with UACC-62 melanoma it was 52.4%. For the same compound, the growth is 63.2% in the test with LOX IMVI melanoma and 61.4% in the test on SK-MEL-28 melanoma.
As for `CNC(=O)OC1C(O[C@H]2C[C@H]3[C@@H]4CC=C5C[C@@H](O)CC[C@]5(C)[C@H]4CC[C@]3(C)[C@H]2[C@H](C)C(=O)CCC(C)C)OCC(O)C1OC1OCC(O)C(O)C1OC(=O)c1ccc(OC)cc1` (stereo not given in full), the growth in the test with DU-145 prostate is 42%; with K-562 leukemia, -20.5% (active); in the test with MALME-3M melanoma, 4.11% (active); in the test on MDA-MB-231 breast it was 32.5%; in the test on RXF 393 renal it was -64.4% (active); in the test with SF-268 CNS, 0.344% (active). In addition, the growth is -63.3% (active) in the test on SF-295 CNS; -53.5% (active) with SF-539 CNS; -54.9% (active) in the test on UACC-257 melanoma; -65.5% (active) in the test on M14 melanoma; 0.802% (active) with HCT-15 colon; 14.7% with HT29 colon. Also, the growth is 18.4% in the test on SNB-75 CNS; 23.2% in the test with SNB-19 CNS; 1.48% (active) with U251 CNS; -21.8% (active) in the test on PC-3 prostate; -27.9% (active) with SK-MEL-5 melanoma; -27.6% (active) in the test with UACC-62 melanoma. The growth was -31.3% (active) in the test on LOX IMVI melanoma and -53.3% (active) with SK-MEL-28 melanoma.
Consider `N=c1nc(N2CCCCC2)cc(N)n1O`, for which the growth in the test on DU-145 prostate is 114%; with K-562 leukemia it was 116%; in the test with MALME-3M melanoma, 145%; in the test on MDA-MB-231 breast, 108%; in the test with RXF 393 renal, 108%; in the test on SF-268 CNS it was 109%. The growth was 103% in the test with SF-295 CNS; 116% in the test with SF-539 CNS; 99.8% in the test on UACC-257 melanoma; 123% in the test on M14 melanoma; 97% in the test with HCT-15 colon; 107% in the test with HT29 colon. Further, the growth was 93.5% in the test on SNB-75 CNS; 99.8% in the test on SNB-19 CNS; 101% with U251 CNS; 103% in the test with PC-3 prostate; 94.8% in the test with SK-MEL-5 melanoma; 104% in the test with UACC-62 melanoma. In addition, the results for the growth in the test on LOX IMVI melanoma and in the test with SK-MEL-28 melanoma were 110% and 111%, respectively.
For `O=C(Nc1ccc(Br)cc1)Nc1cccc(Br)c1`, the growth in the test on DU-145 prostate was 30.7%; in the test with K-562 leukemia it was 4.34% (active); in the test on MALME-3M melanoma it was 60.2%; in the test with MDA-MB-231 breast, 66.6%; in the test on RXF 393 renal it was 105%; with SF-268 CNS it was 69%. Further, the growth in the test on SF-295 CNS is 28.1%; with SF-539 CNS it was 76.6%; in the test on UACC-257 melanoma it was 36.3%; in the test with M14 melanoma, 24.1%; in the test with HCT-15 colon it was 15.4%; with HT29 colon, 28.2%. Besides, the growth in the test on SNB-75 CNS was 85%; with SNB-19 CNS, 29.2%; in the test with U251 CNS, 28.4%; in the test with PC-3 prostate, 4.68% (active); in the test on SK-MEL-5 melanoma, 65.3%; in the test on UACC-62 melanoma, 5.82% (active). Besides, the growth in the test with LOX IMVI melanoma was 33%; with SK-MEL-28 melanoma, 43.7%.
